# In the supplement of paper PMC7765376:
# Counter-ions that a name gives are not always drawn. The full ranking holds about 1,500 compounds; the median of “Excess HSA synergy score (sum over dose matrix of excess over highest single agent)” is about 43, and the lowest 2% start at about -900. The sample holds the lowest values, similar compounds and a random draw of the others, so the mix is not that of the screen.
# System: PEO-1
# Experiment: Excess HSA synergy score (sum over dose matrix of excess over highest single agent) (score (summed % response)); higher = less synergy / more antagonism (negative = synergy)
# Conditions: 72 h, read-out: viability/apoptosis luminescence (CellTiter-Glo or Caspase3-Glo / not stated per table)
# [1] = matrix design: 6x6, 5-fold dilutions (primary screen)
# [2] = matrix design: 10x10, 9-step dilutions (confirmatory)
Compound,Excess HSA synergy score [1],Excess HSA synergy score [2]
Nc1ccccc1NC(=O)c1ccc(CNC(=O)OCc2cccnc2)cc1 [Entinostat] + CC[C@H](NC(=O)[C@H](C)NC)C(=O)N1C[C@@H](O)C[C@H]1Cc1c(-c2[nH]c3cc(F)ccc3c2C[C@@H]2C[C@H](O)CN2C(=O)[C@H](CC)NC(=O)[C@H](C)NC)[nH]c2cc(F)ccc12 [Birinapant],-296,
Nc1ccn([C@@H]2CS[C@H](CO)O2)c(=O)n1 [Lamivudine] + CC[C@H](NC(=O)[C@H](C)NC)C(=O)N1C[C@@H](O)C[C@H]1Cc1c(-c2[nH]c3cc(F)ccc3c2C[C@@H]2C[C@H](O)CN2C(=O)[C@H](CC)NC(=O)[C@H](C)NC)[nH]c2cc(F)ccc12 [Birinapant],228,
Nc1ccn([C@@H]2O[C@H](CO)[C@@H](O)[C@@H]2O)c(=O)n1 [Cytarabine] + CC[C@H](NC(=O)[C@H](C)NC)C(=O)N1C[C@@H](O)C[C@H]1Cc1c(-c2[nH]c3cc(F)ccc3c2C[C@@H]2C[C@H](O)CN2C(=O)[C@H](CC)NC(=O)[C@H](C)NC)[nH]c2cc(F)ccc12 [Birinapant],-388,-1320
O=C(/C=C/c1ccc(CN(CCO)CCc2c[nH]c3ccccc23)cc1)NO [Dacinostat] + CC[C@H](NC(=O)[C@H](C)NC)C(=O)N1C[C@@H](O)C[C@H]1Cc1c(-c2[nH]c3cc(F)ccc3c2C[C@@H]2C[C@H](O)CN2C(=O)[C@H](CC)NC(=O)[C@H](C)NC)[nH]c2cc(F)ccc12 [Birinapant],-67.4,
CCCCN1CCC(CNC(=O)c2c3n(c4ccccc24)CCCO3)CC1 [Piboserod hydrochloride] + CC[C@H](NC(=O)[C@H](C)NC)C(=O)N1C[C@@H](O)C[C@H]1Cc1c(-c2[nH]c3cc(F)ccc3c2C[C@@H]2C[C@H](O)CN2C(=O)[C@H](CC)NC(=O)[C@H](C)NC)[nH]c2cc(F)ccc12 [Birinapant],-0.918,
C/C=C/C[C@@H](C)C(=O)[C@H]1C(=O)N[C@@H](C(C)C)C(=O)N(C)CC(=O)N(C)[C@@H](CC(C)C)C(=O)N[C@@H](C(C)C)C(=O)N(C)[C@@H](CC(C)C)C(=O)N[C@@H](C)C(=O)N[C@H](C)C(=O)N(C)[C@@H](CC(C)C)C(=O)N(C)[C@@H](CC(C)C)C(=O)N(C)[C@@H](C(C)C)C(=O)N1C [Valspodar] + CC[C@H](NC(=O)[C@H](C)NC)C(=O)N1C[C@@H](O)C[C@H]1Cc1c(-c2[nH]c3cc(F)ccc3c2C[C@@H]2C[C@H](O)CN2C(=O)[C@H](CC)NC(=O)[C@H](C)NC)[nH]c2cc(F)ccc12 [Birinapant],173,
O=C(/C=C/c1cccnc1)NCCCCC1CCN(C(=O)c2ccccc2)CC1 [Daporinad] + CC[C@H](NC(=O)[C@H](C)NC)C(=O)N1C[C@@H](O)C[C@H]1Cc1c(-c2[nH]c3cc(F)ccc3c2C[C@@H]2C[C@H](O)CN2C(=O)[C@H](CC)NC(=O)[C@H](C)NC)[nH]c2cc(F)ccc12 [Birinapant],312,
Nc1ccn([C@@H]2CO[C@H](CO)O2)c(=O)n1 [Troxacitabine] + CC[C@H](NC(=O)[C@H](C)NC)C(=O)N1C[C@@H](O)C[C@H]1Cc1c(-c2[nH]c3cc(F)ccc3c2C[C@@H]2C[C@H](O)CN2C(=O)[C@H](CC)NC(=O)[C@H](C)NC)[nH]c2cc(F)ccc12 [Birinapant],152,
Cc1ccc(NC(=O)c2ccc(CN3CCN(C)CC3)cc2)cc1Nc1nccc(-c2cccnc2)n1 [Imatinib] + CC[C@H](NC(=O)[C@H](C)NC)C(=O)N1C[C@@H](O)C[C@H]1Cc1c(-c2[nH]c3cc(F)ccc3c2C[C@@H]2C[C@H](O)CN2C(=O)[C@H](CC)NC(=O)[C@H](C)NC)[nH]c2cc(F)ccc12 [Birinapant],-103,
N#CC(=Cc1ccc(O)c(O)c1)C(=O)NCc1ccccc1 [Tyrphostin B42] + CC[C@H](NC(=O)[C@H](C)NC)C(=O)N1C[C@@H](O)C[C@H]1Cc1c(-c2[nH]c3cc(F)ccc3c2C[C@@H]2C[C@H](O)CN2C(=O)[C@H](CC)NC(=O)[C@H](C)NC)[nH]c2cc(F)ccc12 [Birinapant],83.7,
CC(/C=C1\SC(=S)N(CC(=O)O)C1=O)=C\c1ccccc1 [Epalrestat] + CC[C@H](NC(=O)[C@H](C)NC)C(=O)N1C[C@@H](O)C[C@H]1Cc1c(-c2[nH]c3cc(F)ccc3c2C[C@@H]2C[C@H](O)CN2C(=O)[C@H](CC)NC(=O)[C@H](C)NC)[nH]c2cc(F)ccc12 [Birinapant],114,
CC(=O)NCC(=O)N1[C@@H]2CC[C@H]1c1ccc(Nc3ncc(C(F)(F)F)c(NC4CCC4)n3)cc12 + CC[C@H](NC(=O)[C@H](C)NC)C(=O)N1C[C@@H](O)C[C@H]1Cc1c(-c2[nH]c3cc(F)ccc3c2C[C@@H]2C[C@H](O)CN2C(=O)[C@H](CC)NC(=O)[C@H](C)NC)[nH]c2cc(F)ccc12 [Birinapant],-154,
Nc1ccn([C@@H]2O[C@H](CO)[C@@H](O)C2(F)F)c(=O)n1 [Gemcitabine] + CC[C@H](NC(=O)[C@H](C)NC)C(=O)N1C[C@@H](O)C[C@H]1Cc1c(-c2[nH]c3cc(F)ccc3c2C[C@@H]2C[C@H](O)CN2C(=O)[C@H](CC)NC(=O)[C@H](C)NC)[nH]c2cc(F)ccc12 [Birinapant],-59.3,-1130
COc1ccc(-c2cc3c(C)nc(N)nc3n([C@H]3CC[C@H](OCCO)CC3)c2=O)cn1 + CC[C@H](NC(=O)[C@H](C)NC)C(=O)N1C[C@@H](O)C[C@H]1Cc1c(-c2[nH]c3cc(F)ccc3c2C[C@@H]2C[C@H](O)CN2C(=O)[C@H](CC)NC(=O)[C@H](C)NC)[nH]c2cc(F)ccc12 [Birinapant],-32.5,
O=C(c1ccc(F)c(F)c1Nc1ccc(I)cc1F)N1CC(O)([C@@H]2CCCCN2)C1 [Cobimetinib] + CC[C@H](NC(=O)[C@H](C)NC)C(=O)N1C[C@@H](O)C[C@H]1Cc1c(-c2[nH]c3cc(F)ccc3c2C[C@@H]2C[C@H](O)CN2C(=O)[C@H](CC)NC(=O)[C@H](C)NC)[nH]c2cc(F)ccc12 [Birinapant],148,
Nc1ncn([C@@H]2O[C@H](CO)[C@@H](O)[C@H]2O)c(=O)n1 [5-Azacitidine] + CC[C@H](NC(=O)[C@H](C)NC)C(=O)N1C[C@@H](O)C[C@H]1Cc1c(-c2[nH]c3cc(F)ccc3c2C[C@@H]2C[C@H](O)CN2C(=O)[C@H](CC)NC(=O)[C@H](C)NC)[nH]c2cc(F)ccc12 [Birinapant],-38.5,
CO/N=C(\C(=O)N[C@@H]1C(=O)N2C(C(=O)O)=C(Cn3ccc(=N)n3CCO)CS[C@H]12)c1csc(N)n1 [Cefoselis sulfate] + CC[C@H](NC(=O)[C@H](C)NC)C(=O)N1C[C@@H](O)C[C@H]1Cc1c(-c2[nH]c3cc(F)ccc3c2C[C@@H]2C[C@H](O)CN2C(=O)[C@H](CC)NC(=O)[C@H](C)NC)[nH]c2cc(F)ccc12 [Birinapant],200,
O=C(/C=C/c1cccc(S(=O)(=O)Nc2ccccc2)c1)NO [Belinostat] + CC[C@H](NC(=O)[C@H](C)NC)C(=O)N1C[C@@H](O)C[C@H]1Cc1c(-c2[nH]c3cc(F)ccc3c2C[C@@H]2C[C@H](O)CN2C(=O)[C@H](CC)NC(=O)[C@H](C)NC)[nH]c2cc(F)ccc12 [Birinapant],-26.7,
CCCCCCCCc1ccc(CCC(N)(CO)CO)cc1 [Fingolimod hydrochloride] + CC[C@H](NC(=O)[C@H](C)NC)C(=O)N1C[C@@H](O)C[C@H]1Cc1c(-c2[nH]c3cc(F)ccc3c2C[C@@H]2C[C@H](O)CN2C(=O)[C@H](CC)NC(=O)[C@H](C)NC)[nH]c2cc(F)ccc12 [Birinapant],-38.3,
Nc1ccccc1NC(=O)c1ccc(CNc2nccc(-c3cccnc3)n2)cc1 [Mocetinostat] + CC[C@H](NC(=O)[C@H](C)NC)C(=O)N1C[C@@H](O)C[C@H]1Cc1c(-c2[nH]c3cc(F)ccc3c2C[C@@H]2C[C@H](O)CN2C(=O)[C@H](CC)NC(=O)[C@H](C)NC)[nH]c2cc(F)ccc12 [Birinapant],-263,-1360
Cc1[nH]c2ccccc2c1CCNCc1ccc(/C=C/C(=O)NO)cc1 [Panobinostat] + CC[C@H](NC(=O)[C@H](C)NC)C(=O)N1C[C@@H](O)C[C@H]1Cc1c(-c2[nH]c3cc(F)ccc3c2C[C@@H]2C[C@H](O)CN2C(=O)[C@H](CC)NC(=O)[C@H](C)NC)[nH]c2cc(F)ccc12 [Birinapant],-159,-1360
CC[C@]12C=CCN3CC[C@@]4(c5cc([C@@]6(C(=O)OC)C[C@@H]7C[C@@H](C(C)(F)F)CN(Cc8c6[nH]c6ccccc86)C7)c(OC)cc5N(C)[C@H]4[C@@](O)(C(=O)OC)[C@@H]1OC(C)=O)[C@@H]32 [Vinflunine] + CC[C@H](NC(=O)[C@H](C)NC)C(=O)N1C[C@@H](O)C[C@H]1Cc1c(-c2[nH]c3cc(F)ccc3c2C[C@@H]2C[C@H](O)CN2C(=O)[C@H](CC)NC(=O)[C@H](C)NC)[nH]c2cc(F)ccc12 [Birinapant],-106,-752
Nc1ccn([C@@H]2O[C@H](CO)[C@@H](O)[C@H]2O)c(=O)n1 [Cytidine] + CC[C@H](NC(=O)[C@H](C)NC)C(=O)N1C[C@@H](O)C[C@H]1Cc1c(-c2[nH]c3cc(F)ccc3c2C[C@@H]2C[C@H](O)CN2C(=O)[C@H](CC)NC(=O)[C@H](C)NC)[nH]c2cc(F)ccc12 [Birinapant],170,
CC(C)N(CC[C@H](c1ccccc1)c1cc(CO)ccc1O)C(C)C + CC[C@H](NC(=O)[C@H](C)NC)C(=O)N1C[C@@H](O)C[C@H]1Cc1c(-c2[nH]c3cc(F)ccc3c2C[C@@H]2C[C@H](O)CN2C(=O)[C@H](CC)NC(=O)[C@H](C)NC)[nH]c2cc(F)ccc12 [Birinapant],309,
